{"source": "the supplement of paper PMC8728848", "test_in_all_cases": "glycan array binding signal (z-score within array); higher = stronger binding", "conditions_in_all_cases": "glycan notation: IUPAC condensed, linker removed", "key": {"[1]": {"target": "Gal(b1-4)GlcNAc(b1-3)Gal(b1-4)GlcNAc(b1-3)Gal(b1-4)GlcNAc(b1-3)Gal(b1-4)GlcNAc(b1-3)Gal(b1-4)GlcNAc(b1-2)[Gal(b1-4)GlcNAc(b1-3)Gal(b1-4)GlcNAc(b1-3)Gal(b1-4)GlcNAc(b1-3)Gal(b1-4)GlcNAc(b1-3)Gal(b1-4)GlcNAc(b1-6)]Man(a1-6)[Gal(b1-4)GlcNAc(b1-3)Gal(b1-4)GlcNAc(b1-3)Gal(b1-4)GlcNAc(b1-3)Gal(b1-4)GlcNAc(b1-3)Gal(b1-4)GlcNAc(b1-2)Man(a1-3)]Man(b1-4)GlcNAc(b1-4)[Fuc(a1-6)]GlcNAc", "summary_of_the_method": "(§1)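 The Consortium for Functional Glycomics database supplied 3228 glycan arrays, of which those lacking an available protein sequence were dropped. The binding signal, a within-array Z-score, was averaged across arrays of the same protein sequence and across linkers. Negative scores can be read as non-binding.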"}, "[2]": {"target": "Gal(b1-4)GlcNAc(b1-3)Gal(b1-4)[Fuc(a1-3)]GlcNAc(b1-3)Gal(b1-4)[Fuc(a1-3)]GlcNAc", "summary_of_the_method": "as §1"}, "[3]": {"target": "Gal(b1-4)GlcNAc(b1-3)[Gal(b1-4)GlcNAc(b1-6)]Gal(b1-4)GlcNAc", "summary_of_the_method": "as §1"}, "[4]": {"target": "Gal(b1-4)GlcNAc(b1-6)GalNAc", "summary_of_the_method": "as §1"}, "[5]": {"target": "Gal(b1-4)GlcNAc(b1-6)[Gal(b1-3)]GalNAc", "summary_of_the_method": "as §1"}, "[6]": {"target": "Gal3S(b1-4)Glc6S", "summary_of_the_method": "as §1"}, "[7]": {"target": "GalNAc(a1-3)Gal", "summary_of_the_method": "as §1"}, "[8]": {"target": "GalNAc(b1-3)Gal(a1-4)Gal(b1-4)GlcNAc", "summary_of_the_method": "as §1"}, "[9]": {"target": "GalNAc(b1-4)Gal(b1-4)Glc", "summary_of_the_method": "as §1"}, "[10]": {"target": "GalNAc3S(b1-4)GlcNAc3S", "summary_of_the_method": "as §1"}, "[11]": {"target": "GlcA(b1-3)Gal", "summary_of_the_method": "as §1"}, "[12]": {"target": "GlcNAc(a1-4)Gal(b1-4)GlcNAc(b1-3)Gal(b1-4)Glc", "summary_of_the_method": "as §1"}, "[13]": {"target": "GlcNAc(a1-4)Gal(b1-4)GlcNAc(b1-3)Gal(b1-4)[Fuc(a1-3)]GlcNAc(b1-3)Gal(b1-4)[Fuc(a1-3)]GlcNAc", "summary_of_the_method": "as §1"}, "[14]": {"target": "GlcNAc(b1-3)Gal(b1-4)GlcNAc(b1-2)Man(a1-3)[GlcNAc(b1-3)Gal(b1-4)GlcNAc(b1-2)Man(a1-6)]Man(b1-4)GlcNAc(b1-4)[Fuc(a1-6)]GlcNAc", "summary_of_the_method": "as §1"}, "[15]": {"target": "GlcNAc(b1-3)Gal(b1-4)GlcNAc(b1-3)Gal(b1-4)GlcNAc(b1-3)Gal(b1-4)GlcNAc(b1-2)Man(a1-3)[GlcNAc(b1-3)Gal(b1-4)GlcNAc(b1-3)Gal(b1-4)GlcNAc(b1-3)Gal(b1-4)GlcNAc(b1-2)Man(a1-6)]Man(b1-4)GlcNAc(b1-4)GlcNAc", "summary_of_the_method": "as §1"}, "[16]": {"target": "GlcNAc(b1-3)Gal(b1-4)GlcNAc(b1-6)[Gal(b1-3)]GalNAc", "summary_of_the_method": "as §1"}, "[17]": {"target": "GlcNAc(b1-4)Gal(b1-4)GlcNAc", "summary_of_the_method": "as §1"}, "[18]": {"target": "Kdn(a2-3)Gal(b1-3)GalNAc", "summary_of_the_method": "as §1"}, "[19]": {"target": "Man(a1-2)Man(a1-2)Man(a1-3)Man", "summary_of_the_method": "as §1"}, "[20]": {"target": "Man(a1-3)[Man(a1-6)]Man(a1-6)[Man(a1-3)]Man(b1-4)GlcNAc(b1-4)GlcNAc", "summary_of_the_method": "as §1"}, "[21]": {"target": "Neu5Ac(a2-3)Gal(b1-3)GlcNAc(b1-3)Gal(b1-3)GlcNAc", "summary_of_the_method": "as §1"}, "[22]": {"target": "Neu5Ac(a2-3)Gal(b1-3)[Fuc(a1-4)]GlcNAc(b1-3)Gal(b1-4)[Fuc(a1-3)]GlcNAc", "summary_of_the_method": "as §1"}, "[23]": {"target": "Neu5Ac(a2-3)Gal(b1-4)Glc", "summary_of_the_method": "as §1"}, "[24]": {"target": "Neu5Ac(a2-3)Gal(b1-4)GlcNAc(b1-3)Gal(b1-4)GlcNAc(b1-3)Gal(b1-4)GlcNAc", "summary_of_the_method": "as §1"}, "[25]": {"target": "Neu5Ac(a2-3)Gal(b1-4)GlcNAc(b1-3)[Neu5Ac(a2-3)Gal(b1-4)GlcNAc(b1-6)]GalNAc", "summary_of_the_method": "as §1"}}, "note": "Many of the other results were omitted from the sample, so the strongest signals are more common in it than they were."}
{"binder": "PX9937F-bfa-516-16-516 (Bacteroides fragilis) (protein) LDIDPTSSIADSNYWKTEAQFSTFNVGLHALLRECSFNFFLLGEPRADIYGDVPFGGEATQGMERLPFNTINKENTGISNFAGMYKVINQINLMIAKTKETTVLSEAGKNYYLGEAYGMRAYLYFHLLRSWGDVILYLDYTNGASLDLSNLSKAASPAEEVMKQIKEDITASEKGFGSDYSFKYGRYYWSMAATQMLKGEVYLWSGRQMGGGTADYTTAKTALQSIVSNANVSLQDDFSKVFAYNNKDNSEIIFSIRNAKDEYNMWDDRFRQNLVPQQAYMTSTYCNKEGVSFKDLPEGQLNGLIRLQIRYDLYNKAFRDGDTRKDASMTAVYQKQQDGTVKYIAPFCNKYQGVLLDGASQRSFLNDYPIYRYADCLLLLAEAKALLGEDPTAEINQVRERAYGKEFFEANKATLAYPNDKGDFYTDNKYMSGDEDPLEAILKERMREFMFEGKRWYDLRLLGADYVTKRTSAVATRLLWPINESVLTDNPALKQTPGYQN", "values": [{"measurement": "glycan array binding signal (z-score)", "setting": "[1]", "result": 20.8}, {"measurement": "glycan array binding signal (z-score)", "setting": "[2]", "result": -0.12}, {"measurement": "glycan array binding signal (z-score)", "setting": "[3]", "result": -0.235}, {"measurement": "glycan array binding signal (z-score)", "setting": "[4]", "result": 0.084}, {"measurement": "glycan array binding signal (z-score)", "setting": "[5]", "result": 0.054}, {"measurement": "glycan array binding signal (z-score)", "setting": "[6]", "result": -0.009}, {"measurement": "glycan array binding signal (z-score)", "setting": "[7]", "result": 0.114}, {"measurement": "glycan array binding signal (z-score)", "setting": "[8]", "result": 1.48}, {"measurement": "glycan array binding signal (z-score)", "setting": "[9]", "result": 1.77}, {"measurement": "glycan array binding signal (z-score)", "setting": "[10]", "result": -0.23}, {"measurement": "glycan array binding signal (z-score)", "setting": "[11]", "result": -0.361}, {"measurement": "glycan array binding signal (z-score)", "setting": "[12]", "result": -0.323}, {"measurement": "glycan array binding signal (z-score)", "setting": "[13]", "result": 0.511}, {"measurement": "glycan array binding signal (z-score)", "setting": "[14]", "result": 1.82}, {"measurement": "glycan array binding signal (z-score)", "setting": "[15]", "result": 0.988}, {"measurement": "glycan array binding signal (z-score)", "setting": "[16]", "result": -0.127}, {"measurement": "glycan array binding signal (z-score)", "setting": "[17]", "result": -0.271}, {"measurement": "glycan array binding signal (z-score)", "setting": "[18]", "result": -0.345}, {"measurement": "glycan array binding signal (z-score)", "setting": "[19]", "result": -0.273}, {"measurement": "glycan array binding signal (z-score)", "setting": "[20]", "result": 0.247}, {"measurement": "glycan array binding signal (z-score)", "setting": "[21]", "result": -0.249}, {"measurement": "glycan array binding signal (z-score)", "setting": "[22]", "result": -0.15}, {"measurement": "glycan array binding signal (z-score)", "setting": "[23]", "result": -0.325}, {"measurement": "glycan array binding signal (z-score)", "setting": "[24]", "result": -0.282}, {"measurement": "glycan array binding signal (z-score)", "setting": "[25]", "result": -0.202}]}
